# According to the antibiotic and cytotoxicity screens of Wong et al. (2023):
# Among all 39,000 compounds or so, about 3,300 (8.5%) were called active. The list comes from a sample in which actives are over-represented; it also holds similar structures and randomly drawn compounds.
# Test system: HepG2
# Assay: cytotoxicity call (relative viability < 0.9)
# Conditions: 10 µM
row,Compound,cytotoxicity call
1,C[C@H]1CCCCO[C@H](CN(C)Cc2ccc(Cl)c(Cl)c2)[C@@H](C)CN([C@@H](C)CO)C(=O)c2cc(NC(=O)Cc3ccccc3)ccc2O1,active
2,Cc1noc(C)c1NC(=O)N(C)C[C@H]1Oc2ccc(NC(=O)NC(C)C)cc2CC(=O)N([C@@H](C)CO)C[C@H]1C,inactive
3,Cc1noc(C)c1S(=O)(=O)Nc1ccc2c(c1)C(=O)N([C@H](C)CO)C[C@@H](C)[C@@H](CN(C)C(=O)Nc1cccc3ccccc13)OCCCC[C@@H](C)O2,inactive
4,COc1ccc(S(=O)(=O)Nc2cccc3c2O[C@@H](CN(C)Cc2ccc(Oc4ccccc4)cc2)[C@@H](C)CN([C@@H](C)CO)C3=O)cc1,inactive
5,C[C@@H]1CN([C@@H](C)CO)C(=O)c2cc(NC(=O)Nc3ccc(C(F)(F)F)cc3)ccc2O[C@@H](C)CCCCO[C@@H]1CN(C)C(=O)C1CCCCC1,inactive
6,O=C1CN(S(=O)(=O)Cc2ccccc2)C[C@@H]2[C@@H](c3ccc(C#Cc4cccc(F)c4)cc3)[C@@H](CO)N12,active
7,COC(=O)CCCCCCC(=O)N/N=C/[C@H](O)[C@@H](O)[C@H](O)CO,inactive
8,CCCOc1ccc2nc(NC(=O)OC)[nH]c2c1,active
9,C[C@H]1CN([C@@H](C)CO)C(=O)c2cc(NC(=O)Nc3ccccc3)ccc2O[C@@H]1CN(C)C(=O)Nc1cccc2ccccc12,inactive
10,CNCc1cc(C)nn1C,inactive
11,C[C@@H]1CCCCO[C@H](CN(C)C(=O)Nc2ccc3c(c2)OCO3)[C@H](C)CN([C@@H](C)CO)C(=O)c2cc(NC(=O)NC3CCCCC3)ccc2O1,inactive
12,C[C@@H]1CN([C@@H](C)CO)C(=O)c2cc(C#Cc3ccccc3)cnc2O[C@@H]1CN(C)S(=O)(=O)c1ccccc1F,active
13,COc1ccc(NC(=O)Nc2ccc3c(c2)C(=O)N([C@@H](C)CO)C[C@H](C)[C@@H](CN(C)Cc2ccc(Oc4ccccc4)cc2)O3)cc1,inactive
14,C[C@H]1CN([C@@H](C)CO)C(=O)c2cc(NS(=O)(=O)c3cn(C)cn3)ccc2O[C@H]1CN(C)C(=O)Nc1ccc2c(c1)OCO2,inactive
15,C[C@H]1CN([C@@H](C)CO)C(=O)c2cc(NC(=O)C3CCCCC3)ccc2O[C@@H]1CN(C)Cc1ccc(Oc2ccccc2)cc1,inactive
16,C[C@@H]1CCCCO[C@@H](CN(C)C(=O)C2CCCCC2)[C@H](C)CN([C@@H](C)CO)C(=O)c2cc(NS(=O)(=O)c3ccc(Cl)cc3)ccc2O1,inactive
17,C[C@@H]1CCCCO[C@H](CN(C)Cc2ccccc2)[C@H](C)CN([C@H](C)CO)C(=O)c2cc(NC(=O)Nc3cccc4ccccc34)ccc2O1,active
18,COc1cc(O)c(C(=O)c2ccccc2)cc1S(=O)(=O)O,inactive
19,Cc1ccc(S(=O)(=O)Nc2ccc3c(c2)CC(=O)N([C@H](C)CO)C[C@@H](C)[C@H](CN(C)Cc2ccncc2)O3)cc1,inactive
20,COc1cc(CO)cc(I)c1O[C@H]1C=C(C(=O)NCCO)C[C@@H](NCc2ccc(F)cc2)[C@@H]1O,inactive
21,Cc1ccc(S(=O)(=O)N(C)C[C@@H]2Oc3c(NS(C)(=O)=O)cccc3C(=O)N([C@@H](C)CO)C[C@H]2C)cc1,inactive
22,CC(C)(C)OC(=O)CC[C@]12N=C(c3ccc(OCCCO)cc3)O[C@H]1c1ccccc1N(Cc1ccccc1)C2=O,inactive
23,C[C@H]1CN([C@@H](C)CO)C(=O)c2cc(NC(=O)Cn3cnnn3)ccc2O[C@H]1CN(C)C(=O)Nc1ccccc1,active
24,CC(C)NC(=O)N(C)C[C@H]1OCCCC[C@H](C)Oc2ccc(NC(=O)Nc3ccc(C(F)(F)F)cc3)cc2C(=O)N([C@H](C)CO)C[C@@H]1C,inactive

row,Compound,cytotoxicity call
1,Cc1ccc(S(=O)(=O)Nc2ccc3c(c2)C(=O)N([C@@H](C)CO)C[C@@H](C)[C@@H](CN(C)Cc2ccc(Oc4ccccc4)cc2)O3)cc1,active
2,C[C@@H]1CN([C@@H](C)CO)C(=O)c2cccc(NC(=O)c3nc4ccccc4s3)c2O[C@@H]1CN(C)Cc1ccc(C(=O)Nc2ccccc2N)cc1,active
3,CN1CCN(C(=O)C[C@H]2CC[C@@H]3[C@H](COC[C@H](O)CN3Cc3ccc4c(c3)OCO4)O2)CC1,inactive
4,COCC(=O)Nc1ccc2c(c1)C(=O)N(C)[C@@H]1CC[C@H](CC(=O)NCc3ccccc3Cl)O[C@@H]1CO2,inactive
5,O=C(CN1CCOCC1)NCC[C@H]1CC[C@H](NC(=O)c2ccc3c(c2)OCO3)[C@H](CO)O1,inactive
6,Cc1ccc(S(=O)(=O)Nc2ccc3c(c2)C(=O)N([C@@H](C)CO)C[C@@H](C)[C@H](CN(C)Cc2ccc(Cl)c(Cl)c2)OCCCC[C@@H](C)O3)cc1,inactive
7,C[C@@H]1CCCCO[C@@H](CN(C)C(=O)c2ccncc2)[C@H](C)CN([C@H](C)CO)C(=O)c2cc(NS(=O)(=O)c3cn(C)cn3)ccc2O1,inactive
8,O=C1CCc2ccc(OCCCCN3CCN(c4cccc(Cl)c4Cl)CC3)cc2N1,active
9,C[C@@H]1CCCCO[C@H](CN(C)C(=O)Nc2ccc(C(F)(F)F)cc2)[C@@H](C)CN([C@@H](C)CO)C(=O)c2cc(NC(=O)c3ccccc3)ccc2O1,inactive
10,Cc1noc(C)c1NC(=O)N(C)C[C@H]1Oc2ncc(C#CCC(C)C)cc2C(=O)N([C@@H](C)CO)C[C@H]1C,inactive
11,COc1ccccc1NC(=O)Nc1ccc2c(c1)C(=O)N(C)C[C@@H](OC)[C@H](C)CN(Cc1ccccc1Cl)[C@H](C)CO2,inactive
12,CCN(CC)CCCCNc1ncc2cc(-c3cc(OC)cc(OC)c3)c(NC(=O)NC(C)(C)C)nc2n1,active
13,CCN(CC)CCNC(=O)COc1ccc(OC)cc1.Cl,inactive
14,CCS(=O)(=O)Nc1ccc2c(c1)C(=O)N(C)[C@H]1CC[C@H](CC(=O)N[C@@H]3CCN(Cc4ccccc4)C3)O[C@H]1CO2,inactive
15,C[C@@H]1CN([C@@H](C)CO)C(=O)c2cc(NS(=O)(=O)c3cccs3)ccc2O[C@@H](C)CCCCO[C@@H]1CN(C)Cc1ccc(C(F)(F)F)cc1,inactive
16,Cc1[nH]c(=O)[nH]c(=O)c1S(=O)(=O)N1CCC[C@H](C(=O)NCc2ccc3c(c2)OCO3)C1,inactive
17,COc1ccccc1NC(=O)N(C)C[C@@H]1Oc2ncc(C#CCN(C)C)cc2C(=O)N([C@@H](C)CO)C[C@H]1C,active
18,C[C@@H]1CN([C@@H](C)CO)C(=O)c2cc(NC(=O)Nc3ccccc3)ccc2O[C@@H](C)CCCCO[C@@H]1CN(C)Cc1ccc2c(c1)OCO2,active
19,CS(=O)(=O)Nc1ccc2c(c1)[C@H]1C[C@@H](CC(=O)NCC3CC3)O[C@@H](CO)[C@H]1O2,inactive
20,Cc1ccc(S(=O)(=O)Nc2ccc3c(c2)C(=O)N([C@H](C)CO)C[C@H](C)[C@@H](CN(C)S(=O)(=O)c2ccc(F)cc2)OCCCC[C@H](C)O3)cc1,inactive
21,COC(=O)CCC(C)C1CCC2C3CCC4CC(O)CCC4(C)C3CC(O)C12C (stereo not given),inactive
22,C=c1cc(C)ccc1=C1NN=C(NC(C)=O)O1,inactive
23,NC(=O)Cn1nnc(-c2ccccc2)n1,inactive
24,O=C1O[C@@H](c2ccccc2)[C@@H](c2ccccc2)N2[C@@H](c3ccc(O)cc3)[C@]3(C(=O)Nc4ccc(C#CC5=CCCCC5)cc43)[C@@H](C(=O)NC[C@H](O)c3ccccc3)[C@H]12,inactive

row,Compound,cytotoxicity call
1,CNC(=O)CN(C#N)c1nc(N(C)C)nc(N(C)C)n1,inactive
2,C[C@H](CO)N1C[C@H](C)[C@@H](CN(C)C(=O)c2ccccc2)OCCCC[C@H](C)Oc2ccc(NC(=O)CCC(F)(F)F)cc2C1=O,inactive
3,COc1ccc(OCCC(=O)NN)cc1,inactive
4,Cc1ccc(S(=O)(=O)N[C@@H]2CC[C@@H](CCNC(=O)CN3CCOCC3)O[C@@H]2CO)cc1,inactive
5,C[C@H](CO)N1C[C@H](C)[C@@H](CN(C)C(=O)Nc2cccc3ccccc23)Oc2ccc(NS(=O)(=O)c3cccs3)cc2C1=O,inactive
6,COc1ccc(NC(=O)N(C)C[C@@H]2OCCCC[C@@H](C)Oc3ccc(NC(=O)Nc4ccc5c(c4)OCO5)cc3C(=O)N([C@H](C)CO)C[C@H]2C)cc1,inactive
7,COc1ccc(S(=O)(=O)N(C)C[C@@H]2Oc3ccc(NS(=O)(=O)c4cccs4)cc3C(=O)N([C@H](C)CO)C[C@@H]2C)cc1,active
8,C[C@@H]1CN([C@@H](C)CO)C(=O)c2cccc(NC(=O)NC3CCCCC3)c2O[C@@H]1CN(C)Cc1ccc(Oc2ccccc2)cc1,inactive
9,COc1ccc(NC(=O)Nc2ccc3c(c2)C(=O)N([C@@H](C)CO)C[C@@H](C)[C@H](CN(C)Cc2ccc(Oc4ccccc4)cc2)O3)cc1,inactive
10,C[C@H](CO)N1C[C@H](C)[C@@H](CN(C)Cc2ccc(C(F)(F)F)cc2)Oc2ccc(NC(=O)Nc3ccccc3)cc2C1=O,active
11,C[C@H]1CN([C@@H](C)CO)C(=O)Cc2cc(NC(=O)Nc3ccccc3)ccc2O[C@H]1CN(C)S(=O)(=O)c1cn(C)cn1,inactive
12,C[C@@H]1CCCCO[C@H](CN(C)C(=O)Cc2ccccc2)[C@H](C)CN([C@@H](C)CO)C(=O)c2cc(NC(=O)NC3CCCCC3)ccc2O1,inactive
13,C[C@@H]1CCCCO[C@H](CN(C)C(=O)Nc2ccc(F)cc2)[C@@H](C)CN([C@H](C)CO)C(=O)c2cc(NC(=O)Nc3ccccc3)ccc2O1,inactive
14,C[C@H]1CCCCO[C@H](CN(C)Cc2ccc(Cl)c(Cl)c2)[C@@H](C)CN([C@@H](C)CO)C(=O)c2cc(NC(=O)Nc3ccc(C(F)(F)F)cc3)ccc2O1,inactive
15,CC(C)NC(=O)Nc1ccc2c(c1)CC(=O)N([C@H](C)CO)C[C@H](C)[C@H](CN(C)S(=O)(=O)c1ccc(Cl)cc1)O2,inactive
16,C[C@H](CO)N1C[C@H](C)[C@H](CN(C)Cc2ccc(C(=O)Nc3ccccc3N)cc2)Oc2ccc(NC(=O)Nc3ccccc3)cc2CC1=O,inactive
17,COc1ccc(S(=O)(=O)N(C)C[C@H]2OCCCC[C@@H](C)Oc3ccc(NC(=O)c4ccccc4)cc3C(=O)N([C@@H](C)CO)C[C@@H]2C)cc1,inactive
18,NC(=O)c1cccc(Br)n1,inactive
19,CSc1nc(C)nc2ccccc12,inactive
20,C[C@H](CO)N1C[C@H](C)[C@H](CN(C)C(=O)Nc2ccc3c(c2)OCO3)Oc2cc(C#Cc3cccnc3)ccc2S1(=O)=O,inactive
21,Cc1ccc(S(=O)(=O)Nc2ccc3c(c2)C(=O)N([C@H](C)CO)C[C@H](C)[C@@H](CN(C)Cc2ccc(Cl)c(Cl)c2)OCCCC[C@H](C)O3)cc1,inactive
22,COc1ccc([C@H]([C@@H](O)Cc2ccccc2)N(CC#C[C@@H](O[Si](c2ccccc2)(c2ccccc2)C(C)(C)C)c2ccccc2)[C@@H](Cc2ccccc2)C(OC)OC)cc1,inactive
